# Test results as given in the supplement of paper PMC10127200.
# Structures can show the parent of a compound that is named as a salt.
# Tests used:
# Assay in all cases: Euclidean distance of Cell Painting phenotypic profile (signed KS, 77 features) to DMSO centroid (dimensionless distance); higher = stronger phenotypic change vs DMSO (phenoactivity)
# Conditions in all cases: 48 h; 5 or 10 uM (library dependent)
# 786-O = tested on: 786-O
# Outline: (§1)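 At 10 or 5 uM, as set by the library, and 0.1% DMSO final, compounds were applied for 48 h to five cancer lines and one healthy fibroblast line. Stained cells were imaged confocally at 20X in 9 fields per well, and Harmony extracted 77 features scored as signed Kolmogorov-Smirnov statistics against vehicle wells on the same plate. Profiles underwent plate-position correction, correlation weighting and replicate averaging at the top dose. Phenoactivity is the Euclidean distance from each such profile to the median vehicle profile.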
# A549 = tested on: A549
# Outline: as §1
# DU145 = tested on: DU145
# Outline: as §1
# FB = tested on: FB
# Outline: as §1
# HEPG2 = tested on: HEPG2
# Outline: as §1
# OVCAR4 = tested on: OVCAR4
# Outline: as §1
Structure (SMILES),Euclidean distance (786-O),Euclidean distance (A549),Euclidean distance (DU145),Euclidean distance (FB),Euclidean distance (HEPG2),Euclidean distance (OVCAR4)
NCCCNCCSP(=O)(O)O [Amifostine],2.98,1.18,1.66,1.8,1.22,1.31
O=c1[nH]c2ccccc2n1C1CCN(CCCC(c2ccc(F)cc2)c2ccc(F)cc2)CC1 [Pimozide],1.83,3.09,1.3,1.12,0.874,0.955
COc1ccc(C=O)cc1 [p-Anisaldehyde],1.24,0.754,0.627,0.751,0.785,1.16
CC(C)[N+](C)(CCC(C(N)=O)(c1ccccc1)c1ccccc1)C(C)C [Isopropamide Iodide],1.26,0.953,1.08,1.25,0.717,1.23
Cc1ccccc1-n1c(Cn2ncc3c(N)ncnc32)nc2cccc(C)c2c1=O,0.868,0.946,1.12,0.901,2.23,1.03
C[C@]12CC[C@H](O)C[C@H]1CC[C@@H]1[C@@H]2C[C@@H](O)[C@]2(C)[C@@H](C3=CC(=O)OC3)CC[C@]12O [Digoxigenin],6.59,5.09,7.21,3.92,3.09,5.51
C[N+]12CCC(CC1)C(OC(=O)C(O)(c1ccccc1)c1ccccc1)C2 (stereo unspecified) [Clidinium Bromide],0.785,0.788,0.87,0.845,0.445,0.671
COc1ccc2[nH]cc(CCN)c2c1 [5-Methoxytryptamine],0.978,0.912,0.758,1.38,0.952,0.882
CCN(CC)CCOC(=O)C(O)(c1ccccc1)c1ccccc1 [Benactyzine hydrochloride],1.27,0.786,1.33,0.83,0.592,1.71
COc1cc(-n2c(=S)[nH]c3ccccc3c2=O)c(Cl)cc1Cl [Mdivi-1],1.11,1.02,0.97,1.3,0.841,0.792
Cn1cc(C2=C(c3cn(C4CCN(Cc5ccccn5)CC4)c4ccccc34)C(=O)NC2=O)c2ccccc21,1.96,3.16,1.32,0.965,0.683,1.79
COc1ccc2c3c([nH]c2c1)C(C)=NCC3 [Harmaline],1.25,0.845,1.34,1.09,0.398,1.37
C=CN1CCCC1=O.II [Povidone iodine],0.772,0.725,0.784,1.19,1.94,1.05
C=C(C)[C@H]1Cc2c(ccc3c2O[C@@H]2COc4cc(OC)c(OC)cc4[C@@H]2C3=O)O1 [Rotenone (Barbasco)],2.48,2.97,3.54,2.77,2.94,2.89
O=C(O)CNC(=O)C1C(=O)N(C2CCCCC2)C(=O)N(C2CCCCC2)C1=O,1.18,0.61,1.4,1.16,1.1,0.706
CN1[C@@H]2CC[C@H]1C[C@@H](OC(=O)[C@H](CO)c1ccccc1)C2 [Hyoscyamine],0.984,0.92,0.681,0.505,0.646,1.31
CNC(=O)Oc1cccc2ccccc12 [Carbaryl],1.83,1.3,0.843,0.842,0.501,1.03
Cc1cccc([C@H](C)c2c[nH]cn2)c1C [Dexmedetomidine],0.401,0.732,0.547,0.876,0.546,1.12
COC(=O)C[C@](O)(CCC(C)(C)O)C(=O)O[C@@H]1C(OC)=C[C@]23CCCN2CCc2cc4c(cc2[C@H]13)OCO4 [Harringtonine],3.42,3.22,4.37,3.78,3.46,3.73
O=c1ccc2cc(O[C@@H]3O[C@H](CO)[C@@H](O)[C@H](O)[C@H]3O)c(O)cc2o1 [Esculin],0.808,0.729,0.922,0.993,0.624,1.29
CN(C)C(=O)Oc1cc(OC(=O)N(C)C)cc(C(O)CNC(C)(C)C)c1 (stereo unspecified) [Bambuterol HCl],0.701,0.719,1.13,1.12,0.521,1.48
O=C(O)CCCc1ccc(N(CCCl)CCCl)cc1 [Chloroambucil],2.21,1.7,0.964,1.7,0.893,1.49
NCC(O)c1ccc(O)cc1 (stereo unspecified) [(+.-)-Octopamine HCl],1.71,0.639,0.896,0.934,0.45,1.03

Structure (SMILES),Euclidean distance (786-O),Euclidean distance (A549),Euclidean distance (DU145),Euclidean distance (FB),Euclidean distance (HEPG2),Euclidean distance (OVCAR4)
C=CCC(C(=O)NC(N)=O)C(C)C (stereo unspecified) [Apronal],1.22,0.684,1.07,0.907,0.938,1.09
CC[C@@H]1/C=C/C=C/C[C@H](C)[C@H](O)[C@](C)(O)C(=O)[C@H](C)[C@@H](O)[C@H](C)C(=O)[C@H](C)[C@@H](O)[C@H](C)/C=C/C(=O)O[C@H]2[C@@H](C)[C@@H](CC1)O[C@@]1(CC[C@@H](C)[C@@H](C[C@H](C)O)O1)[C@@H]2C [Oligomycin A],1.81,2.18,1.46,0.998,3.19,1.22
CC(C)=CCOc1c2occc2cc2ccc(=O)oc12 [Imperatorin],1.11,0.594,0.803,0.939,0.503,1.32
C=CCN1C[C@H](C(=O)N(CCCN(C)C)C(=O)NCC)C[C@@H]2c3cccc4[nH]cc(c34)C[C@H]21 [Cabergoline],1.45,0.993,1.12,1.34,0.928,1.3
O=[N+]([O-])O[C@@H]1CO[C@H]2[C@@H]1OC[C@@H]2O [Isosorbide Mononitrate],1.15,1.13,0.879,0.9,0.868,0.962
COc1cc([C@@H]2c3cc4c(cc3[C@H](O)[C@H]3COC(=O)[C@@H]23)OCO4)cc(OC)c1OC [Picropodophyllin (PPP)],3.35,2.64,4.34,2.74,3.95,3.14
C[C@H]1CNCCc2ccc(Cl)cc21 [Lorcaserin HCl],1.56,0.972,1.3,0.956,1.2,0.917
N#Cc1nn(-c2c(Cl)cc(C(F)(F)F)cc2Cl)c(N)c1[S+]([O-])C(F)(F)F (stereo unspecified) [Fipronil],0.855,1.11,0.897,1.05,0.591,0.894
N[C@@H]1C[C@H]1c1ccccc1 [Tranylcypromine (2-PCPA) HCl],1.2,1.52,1.36,2.02,1.47,1.76
CN1[C@@H]2CC[C@H]1C[C@@H](OC(=O)C(CO)c1ccccc1)C2 (stereo partly specified) [Atropine],0.688,1.55,1.19,1,2.2,1.89
C[C@@]12N[C@@H](Cc3ccccc31)c1ccccc12 [(-)-MK 801 Maleate],1,1.63,1.84,3.8,1.69,4.43
O=[N+]([O-])c1ncc[nH]1 [Azomycin],1.03,1.17,1.36,1.09,1.54,0.81
C/C=C(\C)C(=O)N[C@@H](c1ccccc1)[C@@H](O)C(=O)O[C@H]1C[C@@]2(O)[C@@H](OC(=O)c3ccccc3)[C@@H]3[C@]4(OC(C)=O)CO[C@@H]4C[C@H](O)[C@@]3(C)C(=O)[C@H](OC(C)=O)C(=C1C)C2(C)C [Cephalomannine],2.74,3.24,3.48,2.32,2.11,2.98
O=c1[nH]c2ccc(Cl)cc2c(N[C@@H]2CN3CCC2CC3)c1-c1nc2ccccc2[nH]1,4.06,4.17,3.75,3.55,3.51,4.86
C[C@H]1CCC/C=C/[C@@H]2C[C@H](O)C[C@H]2[C@H](O)/C=C/C(=O)O1 [Brefeldin A],3.77,3.61,4.53,4.79,4.54,3.85
N[C@@H](Cc1ccc(N(CCCl)CCCl)cc1)C(=O)O [Melphalan],2.91,2.76,1.19,2.75,2.72,2.13
CC(=O)[C@H]1CC[C@H]2[C@@H]3CC[C@H]4C[C@H](O)CC[C@]4(C)[C@H]3CC[C@]12C [Allopregnanolone],0.735,0.818,1.1,1.22,0.709,1.64
Nc1ccncc1 [4-Aminopyridine],1.38,0.626,0.961,0.938,0.429,0.946
COC(=O)C1=CCCN(C)C1 [Arecoline],0.942,1.44,0.841,1.01,0.762,0.957
N=C(N)NN [Aminoguanidine hydrochloride],0.96,1.11,0.602,0.888,0.598,0.998
C[C@]12CC[C@@H](O)C[C@@H]1CC[C@@H]1[C@@H]2CC[C@]2(C)C(=O)CC[C@@H]12 [Androsterone],1.51,0.773,1.2,1.28,0.665,1.07
O=P1(NCCCl)OCCCN1CCCl (stereo unspecified) [Ifosfamide],0.866,0.788,1.12,0.925,1.13,1.39
CN(C)C(=O)Oc1cccc([N+](C)(C)C)c1 [Neostigmine Bromide],1.45,0.931,0.914,0.963,0.858,1.53
